# Source: the supplement of paper PMC10849652
# The full data set covers some 8,800 targets. This sample favours those with a hit. About 0.5% of all pairs of compound and target were hits. A number with no mark means an inactive call.
# Tests used:
# Experiment in all cases: log2 fold change, soluble protein after heating vs DMSO (PISA); higher = thermal stabilisation; K562 lysate, 10 uM; active = over 0.2 and 3.5 SD of the protein, either way, in both replicates (recomputed)
# ibrutinib = compound: C=CC(=O)N1CCC[C@@H](n2nc(-c3ccc(Oc4ccccc4)cc3)c3c(N)ncnc32)C1 [ibrutinib]
# How it was run: (§1)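 Following dounce homogenisation of K562 pellets in PBS pH 7.4 with 1 mM MgCl2, crude extract at 1 mg/mL protein was incubated for 30 min with 10 μM compound. Aliquots were then heated for 3 min over 48°C-58°C and pooled, NP-40 was added to 0.5% at 4°C, and soluble protein was recovered as the supernatant at 21,000xg for 90 min. Channel-sum-equalised TMTpro 16plex LC-MS/MS quantified this protein. Each value, from duplicates, is a log-two fold change in thermal stability relative to solvent controls.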
# [1] = compound: CC(=O)c1cnc2ccc(-c3cc(Cl)c(O)c(Cl)c3)nc2c1N[C@H]1CC[C@H](CN(C)C)CC1
# How it was run: as §1
# ralimetinib = compound: CC(C)(C)Cn1c(N)nc2ccc(-c3[nH]c(C(C)(C)C)nc3-c3ccc(F)cc3)nc21 [ralimetinib]
# How it was run: as §1
# [2] = compound: CC(C)(O)CC(=O)NCCn1ccc2ncnc(Nc3ccc(Oc4cccc(C(F)(F)F)c4)c(Cl)c3)c21
# How it was run: as §1
# [3] = compound: CC(C)C1=C2N=C(C=C(N2N=C1)NCC3=CC=CC=C3)NCCCCCCN
# How it was run: as §1
# [4] = compound: CC1=C(C(CC(=O)N1)C2=CC=C(C=C2)C(F)(F)F)C(=O)NC3=C(C=C4C(=C3)C=NN4)F
# How it was run: as §1
# [5] = compound: CC1=C(C2=C(C=C1)C(=O)C3=CC=CC=C3N2CCCN)C
# How it was run: as §1
# [6] = compound: CC1=C(C=C(C=C1)NC(=O)C2=CC(=CC=C2)C(C)(C)C#N)NC3=CC4=C(C=C3)N=CN(C4=O)C
# How it was run: as §1
# [7] = compound: CC1=C(C=C(C=C1)NC(=O)C2=CC(=CC=C2)N(C)C)NC(=O)C3=CC=C(C=C3)O
# How it was run: as §1
# [8] = compound: CC1=CC=C(C=C1)SC2=C3C=C(SC3=CN=C2)C(=O)N
# How it was run: as §1
# vemurafenib = compound: CCCS(=O)(=O)Nc1ccc(F)c(C(=O)c2c[nH]c3ncc(-c4ccc(Cl)cc4)cc23)c1F [vemurafenib]
# How it was run: as §1
# [9] = compound: CCCS(=O)(=O)Nc1ccc(F)c(C(=O)c2c[nH]c3ncc(Cl)cc23)c1F
# How it was run: as §1
# barasertib = compound: CCN(CCCOc1ccc2c(Nc3cc(CC(=O)Nc4cccc(F)c4)[nH]n3)ncnc2c1)CCOP(=O)(O)O [barasertib]
# How it was run: as §1
# [10] = compound: CC[C@@H]1C(=O)N(C)c2cnc(Nc3ccc(C(=O)NC4CCN(C)CC4)cc3OC)nc2N1C1CCCC1
# How it was run: as §1
# volasertib = compound: CC[C@@H]1C(=O)N(C)c2cnc(Nc3ccc(C(=O)N[C@H]4CC[C@H](N5CCN(CC6CC6)CC5)CC4)cc3OC)nc2N1C(C)C [volasertib]
# How it was run: as §1
# [11] = compound: CCn1c(C(=O)N(C2CC2)C2CC2)cc2c3c(ncn3C)c(Nc3cc(C)n(C)n3)nc21
# How it was run: as §1
# [12] = compound: CCn1cc(-c2ccnc3[nH]c(-c4cccc(CN(C)C)c4)cc23)c(-c2ccc(NC(=O)N(C)C)cc2)n1
# How it was run: as §1
# [13] = compound: CN1CCC(CNc2ccc3ncc(-c4cccc(OC(F)(F)F)c4)n3n2)CC1
# How it was run: as §1
# saracatinib = compound: CN1CCN(CCOc2cc(OC3CCOCC3)c3c(Nc4c(Cl)ccc5c4OCO5)ncnc3c2)CC1 [saracatinib]
# How it was run: as §1
# sotrastaurin = compound: CN1CCN(c2nc(C3=C(c4c[nH]c5ccccc45)C(=O)NC3=O)c3ccccc3n2)CC1 [sotrastaurin]
# How it was run: as §1
# UniProt O94832, sequence (O94832 whole entry, looked up): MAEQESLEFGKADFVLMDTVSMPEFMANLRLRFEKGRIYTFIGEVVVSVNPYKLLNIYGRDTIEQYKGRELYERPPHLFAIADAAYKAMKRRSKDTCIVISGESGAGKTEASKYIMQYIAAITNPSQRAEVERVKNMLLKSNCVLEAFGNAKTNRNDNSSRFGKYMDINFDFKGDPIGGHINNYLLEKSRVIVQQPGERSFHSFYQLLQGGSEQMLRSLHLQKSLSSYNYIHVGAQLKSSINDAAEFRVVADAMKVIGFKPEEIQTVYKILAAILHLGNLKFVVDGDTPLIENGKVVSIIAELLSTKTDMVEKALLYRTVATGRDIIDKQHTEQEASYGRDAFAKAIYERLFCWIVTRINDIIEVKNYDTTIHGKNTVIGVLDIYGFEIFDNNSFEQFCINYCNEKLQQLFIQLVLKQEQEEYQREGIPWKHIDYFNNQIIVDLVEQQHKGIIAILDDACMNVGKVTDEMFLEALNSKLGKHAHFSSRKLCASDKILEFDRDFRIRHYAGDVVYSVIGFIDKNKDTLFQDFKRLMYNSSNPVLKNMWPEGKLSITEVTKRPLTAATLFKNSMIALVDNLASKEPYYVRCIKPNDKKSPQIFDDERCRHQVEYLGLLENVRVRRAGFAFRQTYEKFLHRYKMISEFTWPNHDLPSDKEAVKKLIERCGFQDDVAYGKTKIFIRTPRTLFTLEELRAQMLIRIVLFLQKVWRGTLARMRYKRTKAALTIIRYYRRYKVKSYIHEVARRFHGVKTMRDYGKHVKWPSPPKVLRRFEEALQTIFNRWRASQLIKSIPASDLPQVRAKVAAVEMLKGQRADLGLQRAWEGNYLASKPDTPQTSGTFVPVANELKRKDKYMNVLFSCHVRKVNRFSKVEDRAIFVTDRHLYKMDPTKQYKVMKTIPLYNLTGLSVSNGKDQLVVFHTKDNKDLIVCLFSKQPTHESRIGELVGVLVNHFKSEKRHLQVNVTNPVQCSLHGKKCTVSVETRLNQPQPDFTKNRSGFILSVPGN
# UniProt Q9NX02, sequence (Q9NX02 whole entry, looked up): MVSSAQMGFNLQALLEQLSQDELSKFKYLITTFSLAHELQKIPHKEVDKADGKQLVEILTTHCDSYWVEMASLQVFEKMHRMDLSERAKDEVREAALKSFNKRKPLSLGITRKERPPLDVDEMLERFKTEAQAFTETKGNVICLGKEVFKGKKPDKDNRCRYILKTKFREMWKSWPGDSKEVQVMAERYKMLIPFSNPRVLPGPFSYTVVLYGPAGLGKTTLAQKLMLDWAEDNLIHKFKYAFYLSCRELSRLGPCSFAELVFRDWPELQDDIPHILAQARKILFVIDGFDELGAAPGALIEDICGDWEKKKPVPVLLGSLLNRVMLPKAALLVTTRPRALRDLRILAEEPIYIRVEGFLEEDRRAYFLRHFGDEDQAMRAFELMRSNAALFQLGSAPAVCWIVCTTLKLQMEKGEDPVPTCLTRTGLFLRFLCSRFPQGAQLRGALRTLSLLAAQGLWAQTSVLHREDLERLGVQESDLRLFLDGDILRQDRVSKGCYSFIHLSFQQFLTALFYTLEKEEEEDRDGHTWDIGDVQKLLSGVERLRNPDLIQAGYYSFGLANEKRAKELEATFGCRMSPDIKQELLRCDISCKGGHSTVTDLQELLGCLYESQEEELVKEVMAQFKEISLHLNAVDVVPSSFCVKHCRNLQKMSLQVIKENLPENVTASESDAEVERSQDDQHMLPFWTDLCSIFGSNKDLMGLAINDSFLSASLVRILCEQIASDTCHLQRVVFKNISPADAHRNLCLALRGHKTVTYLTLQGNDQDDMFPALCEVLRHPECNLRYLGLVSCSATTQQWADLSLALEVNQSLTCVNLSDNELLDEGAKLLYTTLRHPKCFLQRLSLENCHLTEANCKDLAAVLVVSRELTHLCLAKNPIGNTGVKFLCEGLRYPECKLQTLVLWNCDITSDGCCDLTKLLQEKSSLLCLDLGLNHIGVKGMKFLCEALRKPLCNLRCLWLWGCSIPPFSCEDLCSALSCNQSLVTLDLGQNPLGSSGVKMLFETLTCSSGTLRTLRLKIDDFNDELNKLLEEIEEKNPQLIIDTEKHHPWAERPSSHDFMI
# UniProt P43246, sequence (P43246 whole entry, looked up): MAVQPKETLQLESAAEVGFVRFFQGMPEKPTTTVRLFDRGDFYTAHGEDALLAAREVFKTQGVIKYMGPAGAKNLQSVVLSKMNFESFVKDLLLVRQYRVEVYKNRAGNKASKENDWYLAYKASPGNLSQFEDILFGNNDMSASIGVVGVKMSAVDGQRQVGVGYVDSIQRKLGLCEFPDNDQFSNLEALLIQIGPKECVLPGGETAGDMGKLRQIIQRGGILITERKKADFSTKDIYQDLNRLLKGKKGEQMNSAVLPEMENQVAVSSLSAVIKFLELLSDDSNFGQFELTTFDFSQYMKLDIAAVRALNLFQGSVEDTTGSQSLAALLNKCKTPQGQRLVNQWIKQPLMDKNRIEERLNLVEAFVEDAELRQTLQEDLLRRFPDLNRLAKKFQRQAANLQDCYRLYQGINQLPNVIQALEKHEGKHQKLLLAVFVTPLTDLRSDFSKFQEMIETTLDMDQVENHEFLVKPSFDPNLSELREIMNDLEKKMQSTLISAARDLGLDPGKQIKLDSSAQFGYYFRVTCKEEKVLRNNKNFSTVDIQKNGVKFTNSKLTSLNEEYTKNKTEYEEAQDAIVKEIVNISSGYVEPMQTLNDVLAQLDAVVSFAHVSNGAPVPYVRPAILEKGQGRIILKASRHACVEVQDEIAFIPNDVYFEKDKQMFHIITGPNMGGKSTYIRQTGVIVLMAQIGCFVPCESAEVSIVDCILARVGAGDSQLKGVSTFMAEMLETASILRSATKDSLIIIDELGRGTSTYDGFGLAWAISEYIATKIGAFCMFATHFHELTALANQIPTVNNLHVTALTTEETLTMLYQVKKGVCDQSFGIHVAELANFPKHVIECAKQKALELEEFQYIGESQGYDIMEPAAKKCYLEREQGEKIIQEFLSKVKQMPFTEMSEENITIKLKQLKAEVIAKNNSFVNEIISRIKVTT
# UniProt Q15003, sequence (Q15003 whole entry, looked up): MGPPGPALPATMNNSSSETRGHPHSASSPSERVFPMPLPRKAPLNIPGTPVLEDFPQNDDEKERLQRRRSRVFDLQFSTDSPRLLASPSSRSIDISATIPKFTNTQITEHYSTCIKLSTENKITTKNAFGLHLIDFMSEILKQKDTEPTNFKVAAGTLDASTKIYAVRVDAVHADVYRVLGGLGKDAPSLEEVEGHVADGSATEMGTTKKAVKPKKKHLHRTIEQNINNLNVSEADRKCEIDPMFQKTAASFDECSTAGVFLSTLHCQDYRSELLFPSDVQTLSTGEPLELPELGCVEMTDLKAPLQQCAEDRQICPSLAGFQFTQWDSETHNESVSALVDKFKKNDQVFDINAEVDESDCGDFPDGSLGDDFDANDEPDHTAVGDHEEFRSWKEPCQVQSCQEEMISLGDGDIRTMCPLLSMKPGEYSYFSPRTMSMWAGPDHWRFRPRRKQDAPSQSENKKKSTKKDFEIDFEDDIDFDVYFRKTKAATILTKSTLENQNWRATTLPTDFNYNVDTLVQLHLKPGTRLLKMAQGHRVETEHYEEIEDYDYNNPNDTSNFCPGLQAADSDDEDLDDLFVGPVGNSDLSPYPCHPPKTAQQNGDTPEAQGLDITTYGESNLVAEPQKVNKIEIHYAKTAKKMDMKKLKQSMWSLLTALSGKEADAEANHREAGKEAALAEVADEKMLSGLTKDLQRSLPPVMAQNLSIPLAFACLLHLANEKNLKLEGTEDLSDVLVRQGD
# UniProt Q147X3, sequence (Q147X3 whole entry, looked up): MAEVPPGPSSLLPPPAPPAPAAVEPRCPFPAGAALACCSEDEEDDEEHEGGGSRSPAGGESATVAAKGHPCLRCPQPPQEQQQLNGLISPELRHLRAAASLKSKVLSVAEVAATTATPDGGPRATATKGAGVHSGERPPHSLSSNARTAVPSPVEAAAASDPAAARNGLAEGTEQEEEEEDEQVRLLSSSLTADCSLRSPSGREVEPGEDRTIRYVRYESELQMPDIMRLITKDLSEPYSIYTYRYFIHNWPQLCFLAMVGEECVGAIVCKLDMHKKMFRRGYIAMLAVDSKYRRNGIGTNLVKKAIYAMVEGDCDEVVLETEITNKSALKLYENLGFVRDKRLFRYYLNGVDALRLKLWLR
# UniProt Q9BZD4, sequence (Q9BZD4 whole entry, looked up): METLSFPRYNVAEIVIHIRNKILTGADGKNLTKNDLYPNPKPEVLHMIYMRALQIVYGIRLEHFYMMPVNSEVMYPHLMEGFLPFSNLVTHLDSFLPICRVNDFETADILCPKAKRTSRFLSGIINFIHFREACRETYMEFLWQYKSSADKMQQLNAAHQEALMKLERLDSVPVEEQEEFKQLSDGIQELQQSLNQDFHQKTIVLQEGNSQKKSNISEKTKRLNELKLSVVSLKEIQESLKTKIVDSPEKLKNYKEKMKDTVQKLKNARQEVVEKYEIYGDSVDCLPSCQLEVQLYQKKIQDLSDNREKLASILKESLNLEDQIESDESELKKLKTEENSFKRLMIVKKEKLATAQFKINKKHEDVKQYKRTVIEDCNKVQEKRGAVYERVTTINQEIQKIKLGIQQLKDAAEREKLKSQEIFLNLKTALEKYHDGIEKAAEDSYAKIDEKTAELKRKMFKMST
# UniProt P15559, sequence (P15559 whole entry, looked up): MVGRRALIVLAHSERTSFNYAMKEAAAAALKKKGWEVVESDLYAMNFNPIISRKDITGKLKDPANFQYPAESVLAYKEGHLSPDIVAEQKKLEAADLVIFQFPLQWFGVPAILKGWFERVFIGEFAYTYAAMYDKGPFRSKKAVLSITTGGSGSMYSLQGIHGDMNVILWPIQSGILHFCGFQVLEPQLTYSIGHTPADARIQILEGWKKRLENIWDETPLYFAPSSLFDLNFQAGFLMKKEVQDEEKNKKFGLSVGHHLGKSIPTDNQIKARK
# UniProt Q15843, sequence (Q15843 whole entry, looked up): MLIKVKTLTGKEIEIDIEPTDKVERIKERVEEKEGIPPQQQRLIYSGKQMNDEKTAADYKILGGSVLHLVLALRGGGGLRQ
Target,log2 fold change (ibrutinib),log2 fold change [1],log2 fold change (ralimetinib),log2 fold change [2],log2 fold change [3],log2 fold change [4],log2 fold change [5],log2 fold change [6],log2 fold change [7],log2 fold change [8],log2 fold change (vemurafenib),log2 fold change [9],log2 fold change (barasertib),log2 fold change [10],log2 fold change (volasertib),log2 fold change [11],log2 fold change [12],log2 fold change [13],log2 fold change (saracatinib),log2 fold change (sotrastaurin)
MSH2 (UniProt P43246),-0.009,-0.01,0.019,0.02,0.019,-0.012,-0.014,0,0.037,0.019,-0.014,0.001,0.007,-0.033,-0.068,0.038,0.003,-0.055,0,0.032
NUCB2 (UniProt P80303),0.025,0.002,-0.023,0.01,0.009,0.04,-0.006,0,-0.015,-0.014,0.01,-0.009,-0.004,0.052,0.022,-0.008,0.338 (active),-0.084,0.015,-0.026
NEDD8 (UniProt Q15843),0.059,-0.013,-0.001,0,0.011,-0.01,0.005,0.077,0.025,-0.029,0.063,0.019,0.113,-0.003,0.045,0.041,0.025,-0.107,0.02,0
NUP98 (UniProt P52948),-0.01,0.047,0.047,0.022,-0.037,0.034,0.029,-0.022,0.008,-0.017,0.001,0.035,0.02,-0.005,-0.071,0.031,-0.062,0.019,0.073,-0.005
NUF2 (UniProt Q9BZD4),-0.052,-0.051,0.03,0.015,-0.001,0.018,0.027,-0.011,0.044,0.009,-0.01,0.016,0.048,-0.126,-0.029,0.016,-0.069,-0.101,0.032,0.03
MSI2 (UniProt Q96DH6),0.044,-0.024,0.032,-0.039,0.015,-0.029,0.009,-0.315 (active),0.03,0.054,0.039,-0.007,0.009,0.016,-0.023,0.13,-0.014,0.002,-0.015,-0.002
NLRP2 (UniProt Q9NX02),-0.007,-0.007,0.036,0.021,-0.008,0.007,0.009,0.003,0.021,0.021,-0.011,-0.003,-0.04,-0.048,-0.067,0.041,0.031,-0.05,-0.012,-0.017
NAA30 (UniProt Q147X3),0.013,-0.017,0.057,-0.037,-0.018,0.084,-0.024,-0.045,0.004,0.046,0.001,0.009,0.037,0.043,0.012,-0.058,-0.022,0.043,-0.003,0.045
MYO1D (UniProt O94832),-0.016,-0.012,0.04,0.003,0.018,-0.021,-0.009,-0.014,0.01,0.031,0.073,0.018,0.05,0.006,-0.003,-0.002,-0.05,-0.035,-0.001,0.041
"MTHFD1, A0A384N5Y3",-0.014,-0.001,0.028,0.028,0.03,-0.033,-0.032,0.003,0.047,0.014,0.058,0.011,0.017,-0.06,-0.112,0.059,0.008,-0.053,-0.012,0.039
NUP133 (UniProt Q8WUM0),0.016,-0.015,0.006,0.045,-0.01,0.064,-0.02,0.01,0.009,-0.002,0.009,0.014,0.01,-0.028,-0.081,0.05,-0.047,0.04,0.014,0.038
NAT1 (UniProt P18440),-0.089,-0.039,0.062,0.019,-0.035,-0.001,-0.048,0.034,0.009,0.052,0.04,-0.003,-0.104,0.003,0.009,-0.012,-0.149,-0.014,-0.001,0.078
NQO1 (UniProt P15559),0.009,-0.003,0.033,0.081,-0.009,0.001,0.159,0.038,-0.025,0.067,-0.014,0.026,0.163,-0.097,-0.082,-0.023,-0.067,-0.035,0.155,0.034
NCAPH (UniProt Q15003),0.006,0.016,-0.002,-0.031,-0.013,0.003,-0.001,-0.003,0.012,0.011,-0.015,0.001,0.012,-0.046,-0.044,0.027,-0.057,-0.035,-0.016,0.015
MTOR (UniProt P42345),-0.016,0.001,0.018,-0.005,-0.043,0.02,0.019,0.031,0.058,-0.013,0.026,0.015,0.052,-0.045,-0.044,-0.006,-0.04,-0.031,0.005,0.03
NCAPD3 (UniProt P42695),0.001,-0.017,0.043,-0.019,-0.008,0.007,-0.024,-0.012,0.036,-0.012,-0.032,0.047,0.06,-0.013,-0.088,0.035,0.068,-0.015,0.008,0.003
